Assay results taken from PubChem BioAssay AID493085 (Broad Institute, 2011).
Among all 2,400 compounds or so, about 360 (15%) were called active. Inconclusive results (about 5%) are left out.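 The calls were made as follows: active = falling-signal curve with half-maximal concentration at or below ten times the top tested dose; inconclusive = flat fit at 30 to 70% inhibition, or poor fit; inactive = signal rise, flat within 30%, or potency beyond limit.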 Not all results are given here. Results with a measured potency or affinity are listed apart.

test: dox-induced RFP signal loss in R4-3T3 cells – cell-based, NIH3T3 R4, HSE-GFP and Tet-On RFP, cherry-pick, set 3, dose response (AID 493085); conditions: NIH3T3 R4 HSE-GFP/Tet-RFP reporter, fluorescence, 48 h; series mostly up to 19.5 µM;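 also: cells heat shocked 2 h at 42 °C with doxycycline to induce reporters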

outcome, inactive:
CCN(CC)C(=O)COC(=O)c1ccc(C)c(NC(=O)c2ccco2)c1, CN1CCN(C(=O)/C(=C\c2cccs2)NC(=O)c2ccco2)CC1, Cc1ccc(N(Cc2cc3ccc(C)cc3[nH]c2=O)C(=O)c2cccs2)cc1, CCOC(=O)N1CCC(Nc2ncnc3c2cnn3-c2ccc(Cl)cc2)CC1, CC1CCCN(c2ncnc3c2cnn3-c2ccc(Cl)cc2)C1 (centres undefined), c1ccc2c(Nc3nc(-c4ccncc4)nc4ccccc34)cccc2c1, COc1cc(CCCN2CCNC[C@@H]2Cc2ccc(O)cc2)cc(OC)c1OC, O=C(COC(=O)c1ccccc1-n1cnnn1)c1ccc(F)cc1, COc1cccc(-n2c(N)c(-c3nc4ccccc4[nH]3)sc2=S)c1, COc1ccc(CC(=O)Nc2cc(C)on2)cc1, COc1ccc(/C=C/C(=O)NC(=S)NCCc2ccc(OC)c(OC)c2)cc1, COc1ccc(Nc2nc(Nc3ccc(OC)cc3)nc(-n3[nH]c(=O)c(C)c3C)n2)cc1, COc1ccccc1C(O)(C(=O)N(NC(C)=O)c1ccccc1)c1ccccc1OC, Cc1cccc(-c2nnc(NC(=O)c3cccs3)s2)c1, Cc1c(C(=O)Nc2ccc(F)cc2)sc2ncn(CC(=O)N3CCCCC3)c(=O)c12, O=C(Nc1cccc(S(=O)(=O)N2CCOCC2)c1)c1ccccn1, O=[N+]([O-])c1ccc(NCCOc2ccccc2Cl)nc1, O=[N+]([O-])c1cccc(-c2nnc(-c3ccccc3)o2)c1, O=C(c1cccs1)n1nc(-c2ccco2)nc1SCc1ccccc1, NNC(=O)c1ccc(O)cc1O, COc1cc(=O)[nH]c(SCC(=O)Nc2nc3c(s2)CCCC3)n1, CN(C)CCNC(=O)c1cc2c(s1)-c1ccc(Cl)cc1SC2, Cc1ccc(-c2csc(NC(=O)c3ccc(S(=O)(=O)N4CCc5ccccc54)cc3)n2)cc1, CCCCC(=O)Nc1cccc(NC(=O)c2cccc(Br)c2)c1, O=C(Nc1nc(-c2cccs2)cs1)c1ccc(Cl)s1, O=C(Nc1nncs1)c1ccc(F)c(S(=O)(=O)N2CCCCC2)c1, COc1cc2c(cc1OC)C(C(=O)NC1CC1)C1c3ccccc3CCN1C2=O (centres undefined), NC(=S)N/N=C/c1cc([N+](=O)[O-])ccc1OCCOc1ccccc1, CCC(C)c1ccc(OCc2ccc(C(=O)O)o2)cc1 (centres undefined), NS(=O)(=O)c1cccc(NC(=O)CNC(=O)CC23CC4CC(CC(C4)C2)C3)c1, CCOc1ccccc1C(=O)Nc1ccc(NC(=O)c2ccccc2)cc1, Cc1cc(C(=O)COC(=O)c2ccco2)c(C)n1Cc1ccco1, C=CCOc1ccn(C)c(=O)n1, O=C1OC2(CCCCC2)OC(=O)C1=CNc1nccs1, Cc1ccc(C)c(N2CCN(CCN3CCCCC3)CC2)c1, Oc1ccccc1-c1nnc(-c2ccc(C(F)(F)F)cc2)o1, COC(=O)C1=C(C)Nc2c(c(=O)n(C)c(=O)n2C)C1c1cccc(O)c1 (centres undefined), CCC(=O)N1C(C(=O)N2CCCC2)CSC1c1ccc(OC)cc1 (centres undefined), CNC(=O)Cn1nc(C)c2ccccc2c1=O, O=C(CNC(=O)C12CC3CC(CC(C3)C1)C2)NCc1ccccc1, Cc1cc(C)cc(N(CC(=O)Nc2ccc(Br)cc2)S(=O)(=O)c2c(C)[nH]c(=O)[nH]c2=O)c1, CCOc1ccccc1Nc1nnc(SCc2nnc(-c3cc(OC)c(OC)c(OC)c3)o2)s1, COc1ccc(-n2c(-c3cccc(OC)c3)nc(=S)c3c2CCCC3)cc1, COc1ccc(N2C(=O)C(C)(C)C2c2c(O)ccc3ccccc23)cc1 (centres undefined)
